Measured values from the supplement of paper PMC6555819.

Assays:
Assay in all cases: PBM binding z-score (relative to random genomic background probes); higher = stronger binding; sequences stand for … in GC…GCGATTGACAGCGTAGAATGAAGG
[1] = system: FXR:RXRa (NR concentration 270 nM, RXRa partner concentration 90 nM)
Method in brief: (§1)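 Binding z-scores take random background probes as their reference. They come from custom Agilent 4×180K protein-binding microarrays incubated 1 h with ligand-free nuclear receptor dimers, with antibodies against each partner (one per run) detecting binding. Scanned fluorescence was regression-normalized.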

[2] = system: LXRa:RXRa (NR concentration 270 nM, RXRa partner concentration 90 nM)
Method in brief: as §1

[3] = system: LXRa homodimer (NR concentration 270 nM)
Method in brief: as §1

[4] = system: LXRb:RXRa (NR concentration 270 nM, RXRa partner concentration 90 nM)
Method in brief: as §1

[5] = system: LXRb homodimer (NR concentration 270 nM)
Method in brief: as §1

[6] = system: PPARa:RXRa (NR concentration 270 nM, RXRa partner concentration 90 nM)
Method in brief: as §1

[7] = system: PPARg:RXRa (NR concentration 180 nM, RXRa partner concentration 90 nM)
Method in brief: as §1

[8] = system: PPARg:RXRa 270nM:90nM, anti-RXR (NR concentration 270 nM, RXRa partner concentration 90 nM)
Method in brief: as §1

[9] = system: PPARg:RXRa 30nM:10nM, anti-RXR (NR concentration 30 nM, RXRa partner concentration 10 nM)
Method in brief: as §1

[10] = system: PPARg:RXRa 90nM:30nM, anti-RXR (NR concentration 90 nM, RXRa partner concentration 30 nM)
Method in brief: as §1

[11] = system: PPARg:RXRa DBDmut IVT, anti-RXR (DBD mutation: RXRa K156A/R161A, NR concentration 270 nM, RXRa partner concentration 90 nM)
Method in brief: as §1

[12] = system: PPARg:RXRa IVT, anti-PPARg (NR concentration 270 nM, RXRa partner concentration 90 nM)
Method in brief: as §1

[13] = system: PPARg DBDmut:RXRa IVT, anti-PPARg (DBD mutation: PPARg1 K132A/R137A, NR concentration 270 nM, RXRa partner concentration 90 nM)
Method in brief: as §1

[14] = system: PPARg DBDmut IVT, anti-PPARg (DBD mutation: PPARg1 K132A/R137A, NR concentration 270 nM)
Method in brief: as §1

[15] = system: PPARg homodimer (NR concentration 180 nM)
Method in brief: as §1

[16] = system: PXR:RXRa (NR concentration 270 nM, RXRa partner concentration 90 nM)
Method in brief: as §1

[17] = system: PXR homodimer (NR concentration 270 nM)
Method in brief: as §1

[18] = system: RARa:RXR (NR concentration 270 nM, RXRa partner concentration 90 nM)
Method in brief: as §1

[19] = system: RARa homodimer (NR concentration 270 nM)
Method in brief: as §1

[20] = system: RARb:RXRa (NR concentration 270 nM, RXRa partner concentration 90 nM)
Method in brief: as §1

Row | Sequence | PBM binding z-score [1] | PBM binding z-score [2] | PBM binding z-score [3] | PBM binding z-score [4] | PBM binding z-score [5] | PBM binding z-score [6] | PBM binding z-score [7] | PBM binding z-score [8] | PBM binding z-score [9] | PBM binding z-score [10] | PBM binding z-score [11] | PBM binding z-score [12] | PBM binding z-score [13] | PBM binding z-score [14] | PBM binding z-score [15] | PBM binding z-score [16] | PBM binding z-score [17] | PBM binding z-score [18] | PBM binding z-score [19] | PBM binding z-score [20]
1 | ATCTCTAGGTAAAAGTTCAGTCAATCCCGAGGAT | 0.989 | 1.98 | 1.79 | 1.6 | 1.34 | 4.61 | 8.25 | 8.34 | 7.47 | 9.66 | 2.32 | 4.22 | 1.46 | 1.49 | 1.74 | 2.36 | 2.13 | 1.68 | 1.1 | 2.64
2 | CTCGAAGGGTCGTGCTCAGGTGAGTATACCAAAC | 2.01 | 1.45 | -0.37 | 1.52 | -0.487 | 2.89 | 0.441 | 1.12 | -0.0599 | 0.72 | -0.253 | 0.525 | -0.515 | 0.0417 | 0.506 | 1.37 | -0.509 | 2.56 | -0.561 | 2.31
3 | GCTATTAGTTGAAAGGGCAACCCAATGATTCTCG | 0.453 | 0.68 | 0.645 | 0.925 | -0.181 | 2.4 | 2.65 | 4.29 | 1.81 | 3.88 | 0.127 | 0.818 | -0.129 | 0.251 | 1.44 | 0.791 | 0.511 | 1.27 | 0.81 | 2.08
4 | TGTCAAACTTCAAAGGTAACGTAAGTATCCACAC | 0.417 | 0.363 | -0.174 | 0.695 | 0.266 | 0.877 | 0.587 | 0.784 | 0.906 | 0.841 | -0.251 | 1.47 | 0.991 | 1.2 | 0.478 | 0.345 | -0.16 | 0.522 | 0.335 | 0.94
5 | TAGCCTAGGTCATTGGGCCAGTATCGTACGCATC | 4.61 | 3.37 | 0.842 | 2.55 | 0.185 | 3.85 | 3.26 | 3.52 | 0.601 | 2.34 | 2.91 | 3.95 | 0.593 | -0.521 | 1.11 | 1.68 | -0.331 | 2.39 | 0.0894 | 3.85
6 | TCTTGTAGATAAGCAGGTTAAGAAAGCTGGCCAA | 0.562 | 0.358 | -0.156 | -0.00905 | -0.669 | 0.533 | -0.481 | 1.19 | 2.41 | 1.65 | 1.32 | 0.184 | 0.000724 | -0.186 | 0.0505 | 0.206 | -0.278 | 0.402 | 0.154 | 0.0488
7 | GGAACGAGGGCAAAGTTGATCGCATCTGTCGACG | 1.11 | 0.829 | -0.561 | 0.545 | -0.311 | 3.82 | 6.68 | 6.95 | 5.94 | 7.29 | 3.98 | 4.13 | -0.0459 | -0.518 | 0.458 | 0.924 | 0.152 | 1.42 | -0.502 | 2.32
8 | TTACCAAGGTGTAGGTCGTTGATCCCTCTGTAGA | 0.674 | 1.15 | 0.0593 | 0.801 | -0.638 | 0.814 | -0.0136 | 1.68 | 0.61 | 1.52 | -0.191 | 0.759 | -0.595 | 0.0644 | 0.0452 | 0.444 | -0.501 | 0.688 | -0.329 | 0.379
9 | CTCGAAAGGTCGTGCTCAGGTGAGTAGACCAAAC | 5.65 | 3.86 | -0.195 | 3.08 | 0.0468 | 4.81 | 2.71 | 3.96 | 0.899 | 2.88 | 0.641 | 1.86 | 1.76 | 0.659 | 3.39 | 3.11 | -0.191 | 4.48 | -0.171 | 3.91
10 | TCTTGTAGCTCAAAGGTTAAGAAAGCCGAAGCCT | 0.766 | 1.08 | -0.349 | 1.32 | -0.747 | 3.36 | 4.77 | 6.09 | 4.64 | 6.1 | 1.21 | 1.99 | 0.0313 | -0.321 | 0.397 | 1.27 | -0.227 | 1.83 | -0.437 | 1.61
11 | GATACAGGGTCAGCTAGAGGCCAGAGTGTGGAAA | 4.82 | 3.13 | -0.348 | 2.53 | -0.522 | 4.62 | 3.38 | 3.34 | 0.644 | 2.07 | 0.974 | 2.4 | -0.57 | -0.662 | 3.47 | 3.5 | 0.00381 | 4.66 | -0.116 | 4.25
12 | ATCGAAAGGTCGAACGTGAGTATACCCACCCGAA | 4.36 | 3.99 | 0.856 | 3.32 | 1.01 | 4.39 | 2.81 | 2.76 | 1.14 | 2.12 | 0.292 | 1.49 | 1.19 | 0.459 | 1.65 | 2.61 | 0.229 | 2.83 | 0.171 | 3.75
13 | TCTGCTAGGTCAGTTGGTCAGTTAACGAGCTGCC | 0.865 | 0.257 | -0.414 | 0.323 | 0.405 | 1.37 | 0.334 | 1.33 | 0.985 | 1.08 | 2.93 | 2.98 | 1.52 | 0.61 | 0.428 | -0.000879 | -0.602 | 0.398 | -1.15 | 3.3
